Screening data deposited in PubChem BioAssay by National Center for Advancing Translational Sciences (NCATS).
HT1080 IDH1KD tx: qHTS for induction of synthetic lethality in tumor cells producing 2HG: qHTS for the HT-1080-IDH1KD cell line; HT-1080 IDH1 knockdown viability, ATP luminescence, 48 h; Potency, µM (doses to about 46.1 µM), most hits filed as cytotoxic; 2% of 360,000 active; AID 686971, 2013
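HT-1080-IDH1KD cells (IDH1 knocked down), 750/well in RPMI with 5% FBS, treated with compound 48 h at 37 degrees C. Viability by CellTiter-Glo luminescence, normalised to DMSO and no-cell wells; concentration-response curves classed.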
HT1080NT lethal: qHTS for induction of synthetic lethality in tumor cells producing 2HG: qHTS for the HT-1080-NT fibrosarcoma cell line. HT-1080-NT fibrosarcoma viability, CellTiter-Glo ATP luminescence, 48 h. Potency, µM (series often up to 46.1 µM), most hits filed as cytotoxic. 1.6% of 360,000 active. AID 686970, 2013;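 note: NT is the 2HG producing partner of a matched IDH1 knockdown line; nearly all actives have a fitted effect of over 55% in size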
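A 48-hour cytotoxicity screen used HT-1080-NT cells plated 2 hours before compound delivery. ATP-based CellTiter-Glo luminescence measured viability, normalized to DMSO and no-cell controls.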
DT40 TDP1 no CPT: qHTS for Inhibitors of human tyrosyl-DNA phosphodiesterase 1 (TDP1): qHTS in cells in absence of CPT; Potency, µM (titrated, usually from 46.2 µM), most hits filed as inhibitors; DT40 Tdp1-/- hTDP1 cells, no CPT, ATP luminescence, 48 h; 15% of 420,000 active; AID 686978, 2013; note: nearly all actives have a fitted effect of over 55% in size
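A cellular qHTS used chicken DT40 cells lacking endogenous Tdp1 but carrying stably transfected human TDP1. Compounds were applied without camptothecin, and cell growth kinetics were judged by ATP-dependent luminescence after ≥48 hr.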
uPA surface inh: qHTS for Inhibitors of Cell Surface uPA Generation; cell surface uPA generation assay, qHTS; Potency, µM (top dose mostly 38.3 µM), hits mostly inhibitors; 0.31% of 330,000 active; active = well fitted inhibition curve with a large enough effect; inconclusive = small, poorly fitted or top-dose-only effect; inactive = no such curve, though single readings can be large or run the other way; tested in mouse RAW 264.7 cells; note: nearly all actives have a fitted effect of over 55% in size
TDP1 cell CPT: qHTS for Inhibitors of human tyrosyl-DNA phosphodiesterase 1 (TDP1): qHTS in cells in presence of CPT; chicken DT40 Tdp1-/-;hTDP1 cells + 20 nM CPT, ATP luminescence, 48 h; Potency, µM (doses to about 46.2 µM), actives largely listed as inhibitors; 12% of 420,000 active; note: nearly all actives have a fitted effect of over 55% in size
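Chicken DT40 Tdp1-/- cells stably complemented with human TDP1 were seeded at 400 cells/well in medium containing 20 nM camptothecin, exposed to pin-transferred compounds, and grown at 37 °C for at least 48 hr. Viability was read as ATP luminescence.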
IL1B secr inh: qHTS for Inhibitors of Inflammasome Signaling: IL-1-beta AlphaLISA Primary Screen; activity change, % at 57.5 µM; THP-1 LPS/ATP IL-1B secretion, AlphaLISA, 16 h; hits give low values; 4.7% of 360,000 active; AID 743279, 2014; in the data active = activity change below about -50%; inconclusive = mostly about -30% to -49%
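Secreted IL-1B measured by AlphaLISA bead assay after 16 h compound exposure of THP-1 cells; compounds (final up to 57.5 uM) added 1 h before LPS (250 ng/mL) and ATP (1.25 mM) stimulation; lower signal means less secretion.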
Hits are given with their value; i = inactive; ? = inconclusive; nt = no result given; [ ] = another dose, or the depositor's remark. An excerpt weighted towards active compounds, which were near 19% of everything screened. Unless noted, calls come from the whole dose curve; as a rule, active = well fitted curve in the direction sought with a large enough effect; inconclusive = small, poorly fitted or top-dose-only effect, or another doubt; inactive = no such curve, though single readings can be large; an effect the other way counts as inactive or inconclusive.

SMILES	HT1080 IDH1KD tx	HT1080NT lethal	DT40 TDP1 no CPT	uPA surface inh	TDP1 cell CPT	IL1B secr inh
C[C@@]12C(=O)N(Cc3ccc(-c4ccccc4)cc3)CC(=O)N1[C@H](/C=C/c1ccccc1)[C@@H]1C(=O)N(c3ccccc3)C(=O)[C@@H]12	i	i	23µM	i	?	i
CCCCOC(=O)C[N+](C)(C)CCOC1CC2CCC1(C)C2(C)C (stereo not drawn)	i	?	1.8µM	i	2.1µM	?
COc1ccc(CCNC(=O)c2ccc3c(c2)N(Cc2ccccc2)C(=O)c2ccccc2S3=O)cc1OC (stereo not drawn)	nt	nt	12µM	nt	16µM	nt
CCC(=O)Nc1c(C)ccc2nsnc12	i	i	i	i	i	i
CC[C@@H](C)C(NC(=O)OC(C)(C)C)c1cn([C@@H](Cc2ccc(O)cc2)C(=O)N2CCN(C(=O)OC(C)(C)C)CC2)nn1 (stereo partly drawn)	i	i	?	i	?	i
CC1CCc2c(C(=O)NCc3ccccn3)csc2C1 (stereo not drawn)	i	i	i	i	i	i
Cc1cc(/C=C2/SC(=S)N(c3cccc(Cl)c3)C2=O)c(C)n1-c1cccnc1	3.26µM	?	2.06µM	i	2.59µM	-64.4
Cc1cccc(NS(=O)(=O)c2ccc(C(=O)N3CCCCCC3)cc2)c1C	i	i	23.1µM	i	?	i
O=C(CSc1nc2c([nH]c3ccccc32)c(=O)n1-c1ccc(F)cc1)N1CCc2ccccc21	nt	nt	?	nt	i	nt
COC(=O)c1cc(C)ccc1/C=C1/Cc2c(C)cc(C)cc2C1=O	i	i	?	i	9.2µM	i
Cn1nc(C(C)(C)C)cc1C(=O)N1CCCC(C)(C(=O)NS(=O)(=O)C2CC2)C1 (stereo not drawn)	i	?	6.5µM	nt	6.5µM	i
O=C(NCCO)c1nc(C(=O)c2ccccc2)c2ccccc2n1	i	i	?	i	23µM	i
O=C(NCc1ccccc1Cl)c1ccc(NC(=O)c2nsc3ccccc23)cc1	nt	nt	18µM	nt	18µM	nt
O=C(Nc1cccc(S(=O)(=O)N2CCCC2)c1)c1ccc2c(=O)n3c(nc2c1)CCCCC3	i	i	16µM	i	15µM	-62
COc1cccc(Nc2nc(C(N)C3CCCCC3)cs2)n1 (stereo not drawn)	16µM	?	23µM	nt	?	i
CCCCN(C)CCNC(=O)C1CCCN(S(=O)(=O)c2ccc3c(c2)oc(=O)n3C)C1 (stereo not drawn)	nt	nt	i	nt	i	nt
COc1ccc(C)cc1NC(=O)CSc1ccc(-c2ccco2)nn1	i	i	?	i	?	i
COc1ccc(N(Cc2cccs2)C(=O)c2ccc(Br)o2)cc1	nt	nt	18µM	nt	15µM	nt
N#Cc1ccc(-c2ccco2)nc1SCc1ccccc1	i	i	?	i	?	i
COc1cccc(C(=O)Nc2cc(S(=O)(=O)N3CCOCC3)ccc2N2CCOCC2)c1	i	i	i	i	i	i
Cn1nc2c3ccccc3n(Cc3ccccc3)c2nc1=S	i	i	?	i	i	i
O=S(=O)(Nc1cccc(Cl)c1)c1ccc(-n2cccn2)cc1	i	i	?	i	i	i
COc1ccccc1C#CC1=CC(=O)C[C@H](c2ccc(F)cc2)C1	i	?	16.4µM	nt	14.6µM	-57.7
O=C(COC(=O)C1CCC1)NCCc1ccc(Cl)cc1Cl	i	i	i	i	i	i
CSCCC(NC(=O)c1ccc(Cl)c([N+](=O)[O-])c1)C(=O)N1CCN(C/C=C/c2ccccc2)CC1 (stereo not drawn)	i	i	?	?	18µM	-103
COc1ccc(OC)c(S(=O)(=O)N2CCc3ccccc32)c1	i	i	i	i	i	i
